Screens: PubChem BioAssay, several laboratories
Compounds with a hit are over-represented: about 4.6% of the library has one in this group of screens.
HIF-2a block = inhibitors of HIF-2a. 786-0 RCC cells HIF-2a reporter, luciferase luminescence, overnight. inhibition, % at 18.8 µM. 0.72% of 360,000 active. AID 624352;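 active means inhibition of the luminescence signal of 40% or more relative to plate controls, in a single-dose primary screen at 18.75 µM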
Mdm2 MdmX PPI = human Mdm2/MdmX binding inhibition | SaOS-2 split-luciferase Mdm2/MdmX complementation, luminescence | AID 485346 | O15151+Q00987 | 3% of 330,000 active | inhibition, % at 8 µM;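 active means inhibition of at least 50% at 8 µM in the primary screen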
KKLEB cytotox = counter-screen for CF NF-kB inhibitors: cytotoxicity; activity change (cytotoxicity), % at 5 µM; 0.36% of 360,000 active; KKLEB CF airway cells viability, ATPlite luminescence, overnight; stronger effect = lower value; cells stimulated with P. aeruginosa culture filtrate; AID 602141;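 active means corrected activity change at or below -50% at 5 µM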
Peg3 promoter = reduces Peg3 promoter-driven luciferase expression in HeLa; HeLa PEG-Prom luciferase reporter, luminescence, overnight; inhibition, % at 20 µM; 1.7% of 360,000 active;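 active means inhibition of at least 50% at 20 µM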
ABHD5-PLIN5 inh = inhibitors of human ABHD5-perilipin-5 interaction. Q00G26+Q8WTS1. Split G. princeps luciferase complementation, luminescence, 4 h. inhibition, % at 4 µM. 0.78% of 360,000 active. AID 602281;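 active means inhibition above the mean inhibition across every tested compound plus 3 SD, cut at about 22% in these data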
CF NFkB inh = blocks PAF-induced NF-kB reporter in cystic fibrosis cells; AID 588850; inhibition, % at 5 µM; KKLEB NF-kB-GFP reporter, GFP fluorescence overnight; 0.86% of 360,000 active;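 active means at least 50% inhibition at 5 µM, scaled per plate between neutral and stimulator controls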;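 further: PAF is a Pseudomonas aeruginosa culture filtrate used as stimulus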
Numbers stand for hits; i = inactive; nt = no result given.

SMILES	HIF-2a block	Mdm2 MdmX PPI	KKLEB cytotox	Peg3 promoter	ABHD5-PLIN5 inh	CF NFkB inh
C[C@@H](NCCCn1ccc(NC(=O)OCc2ccccc2)nc1=O)c1cccc2ccccc12	i	nt	i	71	i	i
CC(C(=O)NCc1ccccc1)n1c(CSCCOc2ccccc2)nc2ccccc21 (stereo not drawn)	i	nt	nt	nt	i	nt
CC(=O)NC(c1cccc(F)c1)c1nc(-c2csc3ccccc23)cs1 (stereo not drawn)	i	nt	i	i	i	i
Cc1cc2ncn(/N=C/c3ccc([N+](=O)[O-])s3)c2cc1C	i	nt	i	73	i	i
COc1ccc(CC(=O)NCCc2ccc(OC)c(OC)c2)cc1	i	i	i	52	i	i
CC(=O)N1CCCc2cc(S(=O)(=O)N3CCCC(C(=O)Nc4ccccc4C)C3)ccc21 (stereo not drawn)	i	i	i	i	i	i
COc1ccc(OCC(=O)Nc2ccc(OC)c(S(=O)(=O)N3CCCCC3)c2)cc1	i	i	i	i	i	i
OC(CNC1CCCC1)COc1ccccc1Br (stereo not drawn)	i	i	i	i	i	i
O=C(Nc1ccc2ccccc2c1)c1cnccn1	i	i	i	i	i	i
Cn1cccc1C(=O)NNC(=O)COc1ccc(C#N)cc1	i	i	i	74	i	i
OC(CNCCc1ccc(C(F)(F)F)cc1)COc1ccc2ccccc2c1 (stereo not drawn)	i	i	i	100.6	i	i
O=C(N/N=C/c1cc(Br)cc(Br)c1O)c1ccncc1	nt	i	nt	nt	nt	nt
COc1ccccc1-c1ccc(/C=C2/C=C(C)OC2=O)o1	i	i	i	i	22.6	i
COc1cccc(/C(O)=C/c2nc3ccc(C(=O)NCCc4ccc(Cl)cc4)cc3[nH]c2=O)c1	i	nt	i	55.5	i	i
COc1cc(NC(=O)C2CC(c3ccccc3O)=NO2)cc(OC)c1OC (stereo not drawn)	i	nt	i	i	i	i
Nc1ncnc2c(C3OC(CO)C(O)C3O)scc12 (stereo not drawn)	50	nt	i	90	i	i
Cc1cn([C@H]2C[C@H](O)[C@@H](/C=C/C(=O)NCCc3ccc4c(c3)OCO4)O2)c(=O)[nH]c1=O	i	nt	i	i	i	i
CC(C)(C)c1ccc(C(=O)N2CCC2(C)C(=O)NCc2cccs2)cc1 (stereo not drawn)	i	nt	i	i	i	i
C=CCN(C(=O)c1csnn1)C(C(=O)NC1CCCCC1)c1ccc(F)cc1 (stereo not drawn)	i	i	i	i	i	i
COC(=O)c1c(NC(=O)/C=C/C(=O)O)sc(C)c1-c1ccc(C)cc1	i	i	i	i	i	i
O=c1[nH]c2cnn(-c3ccccc3)c2c(=O)n1O	i	nt	i	i	i	i
O=C(NNc1ccccn1)C(c1ccccc1)c1ccccc1	i	i	i	i	i	i
Brc1ccc(OCc2ccccc2)c(CNCc2ccncc2)c1	i	i	i	51	i	i
Cc1cc(N/N=C/c2ccc(O)cc2)nc(NS(=O)(=O)c2ccccc2)n1	54	i	i	i	i	i
O=C(NC1CCCCC1)C(c1cccs1)N(C(=O)Cc1c[nH]c2ccccc12)c1ccc(F)cc1 (stereo not drawn)	i	i	i	85	i	i
SMILES	HIF-2a block	Mdm2 MdmX PPI	KKLEB cytotox	Peg3 promoter	ABHD5-PLIN5 inh	CF NFkB inh
Cc1cc(C(=O)COC(=O)C23CC4CC(CC(O)(C4)C2)C3)c(C)n1C	i	i	i	i	i	i
O=[N+]([O-])c1ccc(C=Nc2ccc(Cl)c([N+](=O)[O-])c2)s1	i	i	i	81	i	i
Cc1cc(C)c2c(=O)n3c(nc2c1)C(Cc1ccccc1)NC(=O)c1cc2ccccc2cc1-3 (stereo not drawn)	i	nt	-63	i	i	74
COc1ccc(OC)c(N=Nc2c(O)c3ccccc3[nH]c2=O)c1	i	nt	i	70	i	i
CCOC1=C2[C@@H](CN(S(=O)(=O)c3ccc(C)cc3)[C@H]2c2ccccc2F)[C@H]2C(=O)N(C3CCCCC3)C(=O)[C@H]2C1	i	nt	i	i	i	i
CCN(CC)C(=O)C1CCCN(c2ncnc3c2cnn3-c2cccc(C)c2)C1 (stereo not drawn)	i	i	i	i	i	i
COc1ccc(C(=O)N2CCOC2CNC(=O)C(=O)NCCc2ccc(OC)c(OC)c2)cc1 (stereo not drawn)	i	i	i	i	i	i
CCOc1ccccc1NC(=O)c1ccc2ccccc2c1	i	i	i	i	i	i
Cc1ccc(-c2nc(N/N=C/c3ccncc3)c3ccccc3n2)cc1	i	i	-95	i	i	i
